# Assay results: PubChem BioAssay (Tox21)
# Calls of active or inactive are those of the source. Where a call stands in place of a potency, no number is given. Unless noted, calls come from the whole dose curve; as a rule, active = well fitted curve in the direction sought with a large enough effect in the repeat runs; inconclusive = weak or mixed curves; inactive = no such curve, though single readings can be large; an effect the other way counts as inactive or inconclusive.
# Tests used:
# [1] = qHTS assay to test for compound auto fluorescence at 535 nm (green) in HEK293 cells (AID 720680)
# [2] = qHTS assay to test for compound auto fluorescence at 460 nm (blue) in HEK293 cell free culture (AID 720681)
# In short: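 Compounds were added to cell-free DMEM with 10% FBS and fluorescence read directly. The blue channel used 405 nm excitation and 460 nm emission, with triamterene as the reference fluorophore.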
# [3] = qHTS assay to test for compound auto fluorescence at 535 nm (green) in HEK293 cell free culture (AID 720682)
# In short: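 No cells present: wells hold DMEM supplemented with 10% FBS, into which compound or vehicle is pinned. Green emission is then recorded (485 nm excitation, 535 nm emission) and scaled to fluorescein.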
# [4] = qHTS assay to test for compound auto fluorescence at 590 nm (red) in HEK293 cell free culture (AID 720683)
# In short: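 Cell-free wells of DMEM with 10% FBS received compound, and intrinsic fluorescence was read at excitation/emission 540/590 nm. Values expressed as equivalence to Rose Bengal sodium.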
# [5] = qHTS assay to test for compound auto fluorescence at 590 nm (red) in HepG2 cell free culture (AID 720684)
# In short: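 Auto fluorescence equivalency versus Rose Bengal sodium, red channel Ex/Em 540/590 nm; compounds in cell-free MEM/10% FBS; DMSO vehicle control.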
# [6] = qHTS assay to test for compound auto fluorescence at 460 nm (blue) in HepG2 cell free culture (AID 720685)
# In short: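 Cell-free plates of MEM plus 10% FBS received 23 nL compound or DMSO vehicle; blue-channel (405/460 nm) intensity scored against triamterene as reference fluorophore.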
# [7] = qHTS assay to test for compound auto fluorescence at 535 nm (green) in HepG2 cell free culture (AID 720686)
# [8] = qHTS assay to test for compound auto fluorescence at 460 nm (blue) in HepG2 cells (AID 720687)
# In short: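 HepG2 cells in MEM with 10% FBS, attached overnight at 37 C, were exposed to compound or DMSO for 1 hr at 37 C, 5% CO2. Blue fluorescence was read at 405/460 nm, with triamterene as reference fluorophore.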
# [9] = molecular target: Glucocorticoid receptor (Homo sapiens) (UniProt P04150); assay: qHTS assay to identify small molecule agonists of the glucocorticoid receptor (GR) signaling pathway (AID 720691; active = well fitted activation curve with a large enough effect in the signal ratio in the repeat runs, not every such curve was filed as active; inconclusive = weak or mixed curves, or effect the other way; inactive = no such curve, though single readings can be large or run the other way; the % refers to the signal ratio; note: potency is the fitted concentration of half-maximal effect); conditions: GR-bla HeLa, beta-lactamase reporter ratio, 18 h; activation: at 62.4 µM (top of the series)
# In short: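 Cells: GR-bla HeLa, endogenous GR with stably integrated GRE-beta-lactamase reporter. Treatment 18 h, 37 C, compounds delivered in DMSO. Detection via LiveBLAzer B/G FRET substrate, 2 h RT, fluorescence intensity.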
# [10] = qHTS assay to identify small molecule antagonists of the glucocorticoid receptor (GR) signaling pathway - cell viability counter screen (AID 720693); note: nearly all actives have a fitted effect of over 55% in size; note: potency is the fitted concentration of half-maximal effect
# [11] = qHTS assay for identifying genotoxic compounds that show differential cytotoxicity against isogenic chicken DT40 cell lines with known DNA damage response pathways - wild type cell line (AID 743012); note: nearly all actives have a fitted effect of over 60% in size; note: potency is the fitted concentration of half-maximal effect
# In short: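 Luminescent ATP viability signal (CellTiter-Glo, 30 min RT) recorded after wild type DT40 cells were incubated with compounds for 40 h at 37 C/5% CO2.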
# [12] = qHTS assay for identifying genotoxic compounds that show differential cytotoxicity against isogenic chicken DT40 cell lines with known DNA damage response pathways - Rev3 mutant cell line (AID 743014); note: nearly all actives have a fitted effect of over 55% in size; note: potency is the fitted concentration of half-maximal effect
# [13] = qHTS assay for identifying genotoxic compounds that show differential cytotoxicity against isogenic chicken DT40 cell lines with known DNA damage response pathways - Rad54/Ku70 mutant cell line (AID 743015); note: nearly all actives have a fitted effect of over 60% in size; note: potency is the fitted concentration of half-maximal effect
# [14] = qHTS assay to identify small molecule antagonists of the androgen receptor (AR) signaling pathway - cell viability counter screen (AID 743033; note: nearly all actives have a fitted effect of over 45% in size; note: potency is the fitted concentration of half-maximal effect)
# [15] = molecular target: Androgen receptor (Homo sapiens) (UniProt P10275); assay: qHTS assay to identify small molecule antagonists of the androgen receptor (AR) signaling pathway (AID 743035; active = well fitted inhibition curve with a large enough effect in the signal ratio in the repeat runs, not every such curve was filed as active; inconclusive = weak or mixed curves, or effect the other way; inactive = no such curve, though single readings can be large or run the other way; the % refers to the signal ratio; note: potency is the fitted concentration of half-maximal effect)
# In short: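 Quantitative HTS of the Tox21 10K library used HEK293 AR-UAS-bla cells stimulated with R1881 alongside compound for 16 h at 37C, followed by beta-lactamase FRET detection (LiveBLAzer B/G, 2 h, RT).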
# [16] = molecular target: Androgen receptor (Homo sapiens) (UniProt P10275); assay: qHTS assay to identify small molecule agonists of the androgen receptor (AR) signaling pathway (AID 743036; active = well fitted activation curve with a large enough effect in the signal ratio in the repeat runs, with a control signal flat, not every such curve was filed as active; inconclusive = weak or mixed curves, or effect the other way; inactive = no such curve, though single readings can be large or run the other way; the % refers to the signal ratio)
# In short: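 Quantitative HTS of the Tox21 10K library in HEK293 cells bearing a stably integrated UAS-controlled beta-lactamase reporter. Compound exposure lasted 16 h at 37C. Reporter activity was detected by FRET substrate fluorescence after 2 h at room temperature.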
# [17] = molecular target: Androgen receptor (Homo sapiens) (UniProt P10275); assay: qHTS assay to identify small molecule agonists of the androgen receptor (AR) signaling pathway using the MDA cell line (AID 743040; note: nearly all actives have a fitted effect of over 20% in size)
# In short: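 Testing was done with the MDA-kb2 AR-luc line, a human breast carcinoma stably transfected with MMTV-luciferase containing AR and GR response elements. Cells were exposed 16 h at 37C before ONE-Glo luminescence detection.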
# [18] = qHTS assay to identify small molecule antagonists of the androgen receptor (AR) signaling pathway using the MDA cell line - cell viability counter screen (AID 743041; note: nearly all actives have a fitted effect of over 45% in size)
# In short: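 Compound exposure lasted 16 h at 37C in MDA-kb2 AR-luc cells stimulated with R1881. Protease-based CellTiter-Fluor reagent was applied for the final 30 min and fluorescence measured.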
# [19] = molecular target: Androgen receptor (Homo sapiens) (UniProt P10275); assay: qHTS assay to identify small molecule antagonists of the androgen receptor (AR) signaling pathway using the MDA cell line (AID 743042; note: nearly all actives have a fitted effect of over 55% in size; note: potency is the fitted concentration of half-maximal effect)
# In short: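 MDA-kb2 breast carcinoma cells carrying MMTV-luciferase (AR/GR responsive) were co-treated with compounds and the agonist R1881 for 16 h at 37C. Inhibition read as ONE-Glo luminescence; CellTiter-Fluor fluorescence measured in parallel for cytotoxicity.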
# [20] = molecular target: Glucocorticoid receptor (Homo sapiens) (UniProt P04150); assay: qHTS assay to identify small molecule antagonists of the glucocorticoid receptor (GR) signaling pathway (AID 720692; active = well fitted inhibition curve with a large enough effect in the signal ratio in the repeat runs, not every such curve was filed as active; inconclusive = weak or mixed curves, or effect the other way; inactive = no such curve, though single readings can be large or run the other way; the % refers to the signal ratio)
# In short: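 Quantitative HTS in antagonist format: HeLa cells expressing endogenous GR and a stably integrated GRE-bla reporter, stimulated with 5 nM dexamethasone (final) alongside test compounds for 18 h.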
# Glucocorticoid receptor (Homo sapiens), sequence (P04150 whole entry, looked up): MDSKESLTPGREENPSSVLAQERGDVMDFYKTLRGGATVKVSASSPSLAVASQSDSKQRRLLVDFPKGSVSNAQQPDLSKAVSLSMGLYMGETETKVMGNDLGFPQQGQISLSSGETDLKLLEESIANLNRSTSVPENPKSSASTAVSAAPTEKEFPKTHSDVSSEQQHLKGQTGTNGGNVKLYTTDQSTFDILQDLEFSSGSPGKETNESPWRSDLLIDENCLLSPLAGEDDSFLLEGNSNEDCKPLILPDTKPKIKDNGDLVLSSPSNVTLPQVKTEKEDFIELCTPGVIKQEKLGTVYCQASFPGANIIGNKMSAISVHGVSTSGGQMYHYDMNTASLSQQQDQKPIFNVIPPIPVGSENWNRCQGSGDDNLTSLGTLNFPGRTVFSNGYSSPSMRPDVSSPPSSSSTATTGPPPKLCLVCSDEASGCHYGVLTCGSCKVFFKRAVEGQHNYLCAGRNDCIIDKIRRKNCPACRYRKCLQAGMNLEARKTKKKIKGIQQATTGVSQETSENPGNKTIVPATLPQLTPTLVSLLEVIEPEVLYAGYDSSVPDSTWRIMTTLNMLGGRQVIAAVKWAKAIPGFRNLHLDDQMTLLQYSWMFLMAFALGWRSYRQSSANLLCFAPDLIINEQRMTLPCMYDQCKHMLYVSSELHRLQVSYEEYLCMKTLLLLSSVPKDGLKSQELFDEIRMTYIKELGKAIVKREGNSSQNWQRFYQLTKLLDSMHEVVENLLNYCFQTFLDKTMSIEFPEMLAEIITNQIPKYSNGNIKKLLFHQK
# Androgen receptor (Homo sapiens), sequence (P10275 whole entry, looked up): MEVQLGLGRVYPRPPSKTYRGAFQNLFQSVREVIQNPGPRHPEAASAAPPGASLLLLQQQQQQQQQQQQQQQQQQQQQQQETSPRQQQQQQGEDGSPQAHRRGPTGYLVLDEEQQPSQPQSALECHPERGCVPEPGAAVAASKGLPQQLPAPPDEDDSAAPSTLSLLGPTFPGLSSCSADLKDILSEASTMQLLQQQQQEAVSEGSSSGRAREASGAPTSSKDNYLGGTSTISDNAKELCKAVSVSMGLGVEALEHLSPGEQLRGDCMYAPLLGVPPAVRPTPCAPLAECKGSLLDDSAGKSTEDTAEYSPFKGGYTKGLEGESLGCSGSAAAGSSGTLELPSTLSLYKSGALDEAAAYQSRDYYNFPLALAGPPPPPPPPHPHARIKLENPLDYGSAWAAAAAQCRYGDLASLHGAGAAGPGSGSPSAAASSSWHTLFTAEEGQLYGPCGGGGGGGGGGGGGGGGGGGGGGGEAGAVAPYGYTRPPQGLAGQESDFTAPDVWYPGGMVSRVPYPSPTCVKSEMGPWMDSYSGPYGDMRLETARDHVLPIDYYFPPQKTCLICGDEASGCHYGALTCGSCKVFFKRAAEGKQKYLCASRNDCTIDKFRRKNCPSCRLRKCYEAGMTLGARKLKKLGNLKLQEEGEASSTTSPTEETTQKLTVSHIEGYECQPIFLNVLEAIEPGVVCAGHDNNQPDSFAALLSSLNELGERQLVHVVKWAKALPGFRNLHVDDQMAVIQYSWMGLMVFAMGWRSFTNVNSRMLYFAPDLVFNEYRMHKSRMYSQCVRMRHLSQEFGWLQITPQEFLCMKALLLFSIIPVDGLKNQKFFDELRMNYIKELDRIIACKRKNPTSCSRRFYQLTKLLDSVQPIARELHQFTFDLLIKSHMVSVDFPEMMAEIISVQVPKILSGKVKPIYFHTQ
SMILES,Potency [1],Potency [2],Potency [3],Potency [4],Potency [5],outcome [6],Potency [7],outcome [8],Potency [9],Potency [10],Potency [11],Potency [12],Potency [13],Potency [14],Potency [15],Potency [16],Potency [17],Potency [18],Potency [19],Potency [20]
CC1(C)S[C@@H]2[C@H](NC(=O)C3(N)CCCCC3)C(=O)N2[C@H]1C(=O)O,inactive,inactive,inactive,inactive,inactive,inactive,inactive,inactive,inactive,inactive,inactive,inactive,inactive,inactive,inactive,inactive,inactive,inactive,inactive,–
Clc1cc(Cl)c(OCC#CI)cc1Cl,inactive,inactive,inactive,inactive,inactive,inactive,inactive,inactive,26800 nM [inconclusive] (active),inactive,1680 nM (active),2980 nM (active),2660 nM (active),–,–,–,–,–,–,–
CCCCCCCCCCCCCC[n+]1ccc(C)cc1,inactive,inactive,inactive,inactive,inactive,inactive,inactive,inactive,inactive,21300 nM (active),188 nM (active),335 nM (active),266 nM (active),6010 nM (active),9520 nM (active),inactive,inactive,–,5960 nM (active),–
O=C(O)CCC/C=C\C[C@@H]1[C@@H](/C=C/[C@@H](O)COc2cccc(C(F)(F)F)c2)[C@H](O)C[C@@H]1O,inactive,inactive,inactive,inactive,inactive,inactive,inactive,inactive,inactive,inactive,inactive,inactive,inactive,inactive,inactive,–,inactive,inactive,inactive,–
O=C(OCCO)c1ccccc1O,inactive,inactive,inactive,inactive,inactive,inactive,inactive,inactive,inactive,inactive,–,inactive,inactive,–,–,–,–,inactive,–,inactive
CS(=O)(=O)OCC(O)C(O)COS(C)(=O)=O (stereo not drawn),inactive,inactive,inactive,inactive,inactive,inactive,inactive,inactive,inactive,inactive,8410 nM (active),1330 nM (active),23700 nM (active),inactive,–,inactive,inactive,inactive,inactive,–
O=C(/C=C/c1cccc(F)c1)NC1CC1,inactive,inactive,inactive,inactive,inactive,inactive,inactive,inactive,inactive,inactive,inactive,inactive,inactive,inactive,–,–,–,–,–,–
NC(=O)OC[C@@H]1[C@H](NC(=O)/C(=N\OCC(=O)O)c2csc(N)n2)C(=O)N1S(=O)(=O)O,inactive,inactive,inactive,inactive,inactive,inactive,inactive,inactive,inactive,inactive,–,–,inactive,inactive,–,–,–,inactive,–,inactive
c1ccc2cc(C3=NCCN3)ccc2c1,inactive,inactive,inactive,inactive,inactive,inactive,inactive,inactive,inactive,inactive,–,–,18800 nM (active),inactive,–,–,–,inactive,–,inactive
CCN(CC)c1ccc(N=Nc2ccc(S(=O)(=O)N(C)C)cc2)c(S(=O)(=O)NCC[n+]2ccccc2)c1,inactive,inactive,inactive,inactive,inactive,inactive,inactive,inactive,inactive,inactive,–,inactive,–,–,inactive,inactive,inactive,inactive,inactive,inactive
C[C@H]1[C@@H](OC(=O)CCC(=O)O)O[C@@H]2OC3(C)CC[C@H]4[C@H](C)CC[C@@H]1[C@@]24OO3,inactive,inactive,inactive,inactive,inactive,inactive,inactive,inactive,inactive,inactive,188 nM (active),188 nM (active),119 nM (active),inactive,–,–,–,–,–,–
Cn1c(=O)c2c(ncn2CCOC(=O)C(C)(C)Oc2ccc(Cl)cc2)n(C)c1=O,inactive,inactive,inactive,inactive,inactive,inactive,inactive,inactive,inactive,inactive,–,inactive,–,inactive,–,–,–,inactive,–,inactive
C[N+](C)(CCCCCC[N+](C)(C)C1c2ccccc2-c2ccccc21)C1c2ccccc2-c2ccccc21,inactive,inactive,inactive,inactive,inactive,inactive,inactive,inactive,inactive,inactive,–,–,–,inactive,–,–,–,inactive,–,inactive
CC(C)c1nc(N(C)S(C)(=O)=O)nc(-c2ccc(F)cc2)c1/C=C/C(O)CC(O)CC(=O)O (stereo not drawn),inactive,inactive,inactive,inactive,inactive,inactive,inactive,inactive,inactive,inactive,–,–,–,inactive,–,–,–,inactive,–,inactive
